Test results taken from PubChem BioAssay (NCATS).
Where “and” joins values, the source holds several entries; their conditions need not be identical. Equal values may be shown once. Records with an inconclusive call do not appear. Calls of active or inactive are those of the source. Unless noted, calls come from the whole dose curve; as a rule, active = well fitted activation curve with a large enough effect; inconclusive = small, poorly fitted or top-dose-only effect; inactive = flat fitted curve, though single readings scatter.

Key:
[1] = qHTS assay for small molecule activators of the p53 signaling pathway (AID 651743; active = well fitted activation curve with a large enough effect in the signal ratio, not every such curve was filed as active; the % refers to the signal ratio; note: series mostly up to about 92 µM; % of control where 0% means no effect); details: HCT-116 p53RE-bla, beta-lactamase FRET ratio, 16 h; activation: stronger effect = higher value
Summary of the method: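 p53RE-bla HCT-116 cells with a stably integrated beta-lactamase reporter under p53 response elements were plated, rested 5 hours at 37 C/5% CO2, then exposed to compounds in DMSO for 16 hours at 37 C. LiveBLAzer B/G FRET substrate was read after 2 hours at room temperature.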

[2] = qHTS assay for small molecule activators of the nuclear factor-kappa B (NF-kB) signaling pathway (AID 651749; active = well fitted activation curve with a large enough effect in the signal ratio; the % refers to the signal ratio; note: series mostly up to about 77 µM; % of control where 0% means no effect); details: NF-kB-bla ME-180 cells, beta-lactamase FRET ratio, 16 h; stronger effect = higher value
Summary of the method: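 ME-180 cells stably carrying a beta-lactamase reporter under an NF-kB response element were exposed to compound or DMSO vehicle for 16 hr at 37C, 5% CO2. Pathway activation was read by FRET, since reporter expression disrupts FRET.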

[3] = qHTS assay for small molecule disruptors of the mitochondrial membrane potential - 1 hr assay (AID 651754; calls by dose curve; note: % is set by controls: 0 for no effect and ±100 for the full control effect; nearly all actives have a fitted effect of over 35% in size)
Summary of the method: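 HepG2 cells, attached overnight at 37C, were exposed to compound or DMSO vehicle for 1 hr at 37C, 5% CO2, then stained with Mito-MPS dye for 30 min. Red aggregate versus green monomer fluorescence reports membrane potential.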

[4] = qHTS assay for small molecule disruptors of the mitochondrial membrane potential - 5 hr assay (AID 651755; calls by dose curve; note: % is set by controls: 0 for no effect and ±100 for the full control effect; nearly all actives have a fitted effect of over 40% in size)
Summary of the method: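 HepG2 cells, attached overnight at 37C, were exposed to compound or DMSO for 5 hr at 37C, 5% CO2. Mito-MPS dye was then added for 30 min, and fluorescence read at 490/535 nm (monomers) and 540/590 nm (aggregates).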

[5] = qHTS assay for environmental chemicals that activate the Aryl hydrocarbon Receptor (AhR) signaling pathway (AID 651777); details: 1A2-DRE human hepatoma cells, luciferase, 24 h; stronger effect = higher value; note: % of control where 0% means no effect; nearly all actives have a fitted effect of over 15% in size
Summary of the method: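 Stable CYP1A2 promoter/DRE-luciferase human hepatoma line treated 24 hr; One-Glo luminescence, 30 min RT.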

[6] = biological target: Peroxisome proliferator-activated receptor alpha (Homo sapiens) (UniProt Q07869); experiment: qHTS assay for small molecule agonists of the peroxisome proliferator-activated receptor alpha (PPARalpha) signaling pathway (AID 651778); details: PathHunter PPARalpha complementation, chemiluminescence, 6 h; stronger effect = higher value; note: % of control where 0% means no effect
Peroxisome proliferator-activated receptor alpha (Homo sapiens), sequence (Q07869 whole entry, looked up): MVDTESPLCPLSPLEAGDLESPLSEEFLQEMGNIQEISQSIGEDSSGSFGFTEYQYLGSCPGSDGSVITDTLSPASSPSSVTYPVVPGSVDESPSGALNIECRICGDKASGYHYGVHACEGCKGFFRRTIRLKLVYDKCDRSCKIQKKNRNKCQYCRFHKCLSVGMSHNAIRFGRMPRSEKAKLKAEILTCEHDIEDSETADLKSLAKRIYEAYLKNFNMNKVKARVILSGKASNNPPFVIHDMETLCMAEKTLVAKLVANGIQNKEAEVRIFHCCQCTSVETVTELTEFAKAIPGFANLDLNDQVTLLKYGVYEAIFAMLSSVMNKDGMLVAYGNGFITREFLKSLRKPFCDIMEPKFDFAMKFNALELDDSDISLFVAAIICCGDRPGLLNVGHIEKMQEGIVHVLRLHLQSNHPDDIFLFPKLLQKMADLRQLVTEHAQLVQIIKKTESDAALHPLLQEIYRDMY
Summary of the method: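 Cells plated at 2,000/well and held overnight at 37 C, 5% CO2, then compound added by pin tool for 6 hr; after PathHunter detection reagent and 60 min at room temperature, chemiluminescence from enzyme complementation was read.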

[7] = qHTS assay to identify small molecules that stimulate interleukin-8 (IL-8) secretion (AID 651758; active = well fitted activation curve with a large enough effect in the signal ratio; the % refers to the signal ratio; note: 0% is about no effect)
Summary of the method: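 THP-1, 2000 cells/well; cpd 16 h, 37 C; add cryptate + XL665 anti-IL-8 Abs; RT 1-3 h; TR-FRET read.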

CCOC(=O)CC(SP(=S)(OC)OC)C(=O)OCC (stereo unspecified)
inactive: activation [1] -1.29% and 0.916% and -0.523% | activation [2] -3.4% and -2.42% | Potency [3] | Potency [4] | activation [5] 1.62% and 10.4% and -0.452% | max response [6] -2.48% and 0.447% and -3.85%

Nc1ccccc1
inactive: activation [1] 1.3% | outcome [7] | max response [6] 7.46%

COC(=O)C(c1ccccc1)C1CCCCN1 (stereo unspecified)
inactive: activation [1] -1.5% and -3.75% | activation [2] 0.137% and 0.745% | Potency [3] | Potency [4] | outcome [7] | activation [5] 0.112% and -0.732% | max response [6] -1.82% and 0.192%

C[C@]1(O)CC[C@H]2[C@@H]3CCC4=CC(=O)CC[C@]4(C)[C@@]3(F)[C@@H](O)C[C@@]21C
inactive: activation [1] -1.51% | activation [2] -0.7% | Potency [3] | Potency [4] | outcome [7] | activation [5] 0.165% | max response [6] 3%

CC1(C)C(C=C(Cl)Cl)C1C(=O)OC(C#N)c1cccc(Oc2ccccc2)c1 (stereo unspecified)
inactive: activation [1] -1.45% | activation [2] 1.83% | activation [5] 3.99% | max response [6] -4.65%

C[C@]12CCC(=O)C=C1CC[C@@H]1[C@@H]2CC[C@@]2(C)[C@H]1CC[C@]2(C)O
inactive: activation [1] 5.56% | outcome [7] | activation [5] -0.473% | max response [6] 7.27%
